According to PubChem BioAssay AID2634 (National Center for Advancing Translational Sciences (NCATS), 2010):
Results filed as inconclusive are left out. Activity calls are given as the source filed them.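 Rule for the calls: active = compounds whose potency, the dose giving half inhibition, is below 20 µM; inconclusive = compounds meeting neither the active nor the inactive rule; inactive = potency over 20 µM or below 50% inhibition when unfitted.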

Each compound was assayed against Integrin alpha-IIb (Homo sapiens) (UniProt P08514) (assay: Platelet Adhesion Secondary Assay for Inhibitors of Platelet Integrin alphallb-beta3). Conditions: human platelet adhesion to fibrinogen, calcein fluorescence; at 30 µM, stronger effect = higher value unless noted.
Chain of Integrin alpha-IIb (Homo sapiens) (P08514 whole entry, looked up): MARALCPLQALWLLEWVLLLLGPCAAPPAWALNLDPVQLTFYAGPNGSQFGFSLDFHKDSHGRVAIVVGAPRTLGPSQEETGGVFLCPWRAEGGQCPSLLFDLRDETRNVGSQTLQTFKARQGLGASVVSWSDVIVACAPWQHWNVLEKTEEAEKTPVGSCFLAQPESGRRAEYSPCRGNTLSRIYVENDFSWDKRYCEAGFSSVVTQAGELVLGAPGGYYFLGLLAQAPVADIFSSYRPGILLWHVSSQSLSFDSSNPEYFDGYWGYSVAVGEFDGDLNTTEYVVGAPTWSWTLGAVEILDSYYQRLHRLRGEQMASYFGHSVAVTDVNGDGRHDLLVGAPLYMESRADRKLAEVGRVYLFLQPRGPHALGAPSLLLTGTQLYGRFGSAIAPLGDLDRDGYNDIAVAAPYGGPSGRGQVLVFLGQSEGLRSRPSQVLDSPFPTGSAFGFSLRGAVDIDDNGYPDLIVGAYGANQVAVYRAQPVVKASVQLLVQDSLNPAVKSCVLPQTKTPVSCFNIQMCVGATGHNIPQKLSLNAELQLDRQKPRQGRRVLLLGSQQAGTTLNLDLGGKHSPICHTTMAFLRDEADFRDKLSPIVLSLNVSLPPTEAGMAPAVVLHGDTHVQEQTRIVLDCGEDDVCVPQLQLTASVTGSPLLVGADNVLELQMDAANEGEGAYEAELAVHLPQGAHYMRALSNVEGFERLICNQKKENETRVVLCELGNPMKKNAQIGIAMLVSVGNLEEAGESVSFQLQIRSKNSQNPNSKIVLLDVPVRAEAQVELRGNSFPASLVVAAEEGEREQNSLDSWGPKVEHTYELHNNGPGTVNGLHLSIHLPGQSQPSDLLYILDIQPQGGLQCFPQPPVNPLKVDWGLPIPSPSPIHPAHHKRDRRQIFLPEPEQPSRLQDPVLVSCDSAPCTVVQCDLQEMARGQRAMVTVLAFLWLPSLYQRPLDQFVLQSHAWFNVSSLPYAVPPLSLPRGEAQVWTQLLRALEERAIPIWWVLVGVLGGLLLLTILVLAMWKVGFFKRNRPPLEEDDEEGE
Description: NIH Molecular Libraries Probe Production Network [MLPCN] NIH Chemical Genomics Center [NCGC] MLPCN Grant: 1 R03 MH083257-01 Assay Provider: Barry Coller, Rockefeller University NCGC Assay Overview: The alphaIIbbeta3 receptor plays a vital role in hemostasis and thrombosis, where receptor deficiency causes the hemorrhagic disorder, Glanzmann thrombasthenia, and uncontrolled receptor activation causes thrombosis and blood vessel occlusion. Small molecule inhibitors of alphaIIbbeta3, tirofiban and eptifibatide, have undesirable side effects thought to arise from conformational changes in alphaIIbbeta3. These changes transiently activate the receptor to cause spontaneous platelet aggregation and thrombus formation. […] This secondary assay measures the binding of human plates to fibrinogen, an extracellular matrix protein (Blue et al., 2008). Platelets were loaded with a fluorescent dye, calcein, and added to fibrinogen-coated plates. Following incubation, unbound platelets were removed by washing and bound platelets were detected by measuring fluorescence intensity. Inhibitors of alphaIIbbeta3 block platelet binding to fibrinogen and result in a decrease in fluorescence intensity.
NCGC Assay Protocol Summary: Human fibrinogen (50 ug/mL) in Tris/saline (100 mM NaCl, 50 mM Tris/HCl, pH 7.4; American Diagnostica, Stamford, CT) was added to black, clear-bottom, untreated polystyrene, nonsterile 384-well microtiter plate wells (Corning no. 3711; Acton, MA) using a peristaltic microplate dispenser (WellMate; Matrix, Hudson, NH). After incubating at 22 C for 1 hour, plates were washed 4 times with Tris/saline using an automated plate washer (ELX405; Bio-Tek, Winooski, VT), and wells were then blocked with HBMT (138 mM NaCl, 12 mM NaHCO3, 10 mM HEPES, 2.7 mM KCl, 0.4 mM NaH2PO4, 0.1% glucose, 0.35% BSA, pH 7.4) for at least 1 hour. After 2 additional washes, 15 uL HBMT was allowed to remain in each well. Compounds were added to the wells with a liquid handling robot (MiniTrak V; PerkinElmer, Wellesley, MA) using a pin tool (VP Scientific, San Diego, CA) that added 0.1 uL compound in DMSO. Fifteen microliters 5E11/L calcein-labeled platelets were then added (2.5E11/L final concentration). After 1 hour of adhesion, wells were washed 4 times with HBMT-CaCl2/MgCl2 and the plates were read by an Envision (Perkin Elmer) to detect calcein fluorescence (490 nm excitation and 515 nm emission). Positive controls consisted of wells containing platelets without compounds. Negative controls were wells containing platelets and known inhibitors of alphaIIbbeta3, including mAbs 7E3 and 10E5, and EDTA. Reference Blue R, Murcia M, Karan C, Jirouskova M, and Coller BS. Application of high-throughput screening to identify a novel alphaIIb-specific small- molecule inhibitor of alphaIIbbeta3-mediated platelet interaction with fibrinogen. Blood. 2008, 111(3):1248-56

Row | Compound | inhibition | outcome
1 | Cc1nn2c(=O)cc(N3CCNCC3)nc2s1 | 20% (inactive) | –
2 | CCc1nn2c(=O)c(C)c(N3CCNCC3)nc2s1 | 55% [inhibition, at 100 µM, stronger effect = higher value] | inactive
3 | CCc1nn2c(=O)c(F)c(N3CCNCC3)nc2s1 | 41% [inhibition, at 100 µM, stronger effect = higher value] | inactive
4 | CCc1nn2c(=O)cc(N3CCN(C)CC3)nc2s1 | 23% (inactive) | –
5 | CCc1nn2c(=O)cc(N3CCNCC3)nc2s1 | 35% (inactive) | –
